TRHR enhancer – qHTS for Small Molecule Agonists and Allosteric Enhancers of Human TRH Receptor: Primary Screen for Enhancers; Thyrotropin-releasing hormone receptor (Homo sapiens), P34981; TRHR cells, fluo-8 calcium fluorescence, EC20 TRH enhancement; enhancement, % at 2 µM; actives 0.66% (n = 360,000); in the data active means enhancement above about 30%; further: 0% is about no effect
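Enhancer read-out: after compound pinning and an initial kinetic agonist-mode read, an EC20 of TRH (10 nM final) was injected and fluo-8 calcium signal (Ex 480/Em 530) followed at 1 s/cycle for 100 cycles in TRHR-expressing cells.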
D1 agonist – Allosteric Agonists of the Human D1 Dopamine Receptor: qHTS. HEK293 T-REx D1 cells, calcium flux, agonist mode. activation, % at 2 µM. actives 1% (n = 360,000); further: 0% is about no effect
Target sequence (P21728 whole entry, looked up): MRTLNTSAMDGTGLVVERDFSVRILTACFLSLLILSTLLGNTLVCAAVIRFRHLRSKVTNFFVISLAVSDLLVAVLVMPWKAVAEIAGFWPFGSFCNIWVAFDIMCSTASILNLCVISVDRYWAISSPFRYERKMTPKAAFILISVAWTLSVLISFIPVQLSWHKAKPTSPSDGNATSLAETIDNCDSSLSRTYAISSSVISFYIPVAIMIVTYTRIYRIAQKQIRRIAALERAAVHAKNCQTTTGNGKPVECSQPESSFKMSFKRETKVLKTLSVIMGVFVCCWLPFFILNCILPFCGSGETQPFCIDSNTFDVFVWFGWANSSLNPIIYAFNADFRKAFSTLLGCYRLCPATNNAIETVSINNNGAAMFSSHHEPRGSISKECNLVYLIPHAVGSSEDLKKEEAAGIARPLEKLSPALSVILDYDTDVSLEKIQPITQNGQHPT
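Agonism was scored from calcium flux recorded over 180 s (1 read/s) after pintool compound addition, following a 10-cycle baseline. Cells were inducible force-coupled HEK293 TREx D1, plated overnight at 30 C and loaded with no-wash calcium dye.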
D1 PAM – Potentiators of Human D1 Dopamine Receptor: qHTS | HEK293 TREx D1 cells, calcium flux, dopamine EC20 potentiation | potentiation, % at 10 µM | actives 0.036% (n = 360,000) | AID 504651, 2011; in the data active means potentiation above about 30%; further: 0% is about no effect
TRHR ag – qHTS for Small Molecule Agonists and Allosteric Enhancers of Human TRH Receptor: Primary Screen for Agonists. activation, % at 2 µM. TRHR cells, calcium flux fluo-8, FDSS agonist mode. actives 0.18% (n = 360,000). Thyrotropin-releasing hormone receptor (Homo sapiens), P34981; further: 0% is about no effect
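TRHR-expressing cells loaded with fluo-8 calcium dye; 23 nL library compound pin-transferred, kinetic FDSS fluorescence (Ex 480/Em 530) recorded about 180 s for agonist-induced calcium release, before a 10 nM TRH EC20 addition for potentiator mode.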
D1 antagonist – Antagonist of Human D 1 Dopamine Receptor: qHTS; HEK293 TREx D1 cells, calcium flux, dopamine EC80; hits give low values; activity change, negative = inhibition, % at 10 µM; actives 3.2% (n = 360,000); AID 504652, 2011; in the data active means activity change below about -30%; further: on the % scale 0 is the no-effect control and ±100 the full control effect
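Calcium flux readout: force-coupled, inducible Hek293 Trex D1 line, cells induced overnight at 30 C with tetracycline, dye-loaded 30–90 min at RT. Antagonism scored against EC80 dopamine challenge given 180 s after compound.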
The depositor's hits bear a star; . = no result shown. In the library only some 4.7% were active in any assay of this set; here they are far more common. Unless noted, no stated cut-off is given here; in the data, active means activation above about 30%; inactive means the rest.

SMILES | TRHR enhancer | D1 agonist | D1 PAM | TRHR ag | D1 antagonist
CCCCNC(=O)CSc1nc(-c2ccc(OC)cc2)cc(C(F)(F)F)n1 | 16.0 | 1.8 | 1.9 | 0.6 | -3.6
Cc1ccc(S(=O)(=O)NCCSCc2ccccc2)cc1 | 2.7 | 4.4 | -1.6 | -0.8 | -30.0*
CNC(=O)CCCN1C(=O)CCn2nc(-c3cn(C)c4ccccc34)cc21 | -0.3 | -1.3 | -3.1 | -0.6 | 2.7
O=C(NCc1cccs1)c1cc(-c2ccc(O)cc2)on1 | 9.4 | 49.9* | -2.3 | -0.5 | 9.0
CCOc1ccc(C(=O)Nc2cccc(OCc3cc(=O)n4ccccc4n3)c2)cc1 | -7.5 | -2.1 | -3.0 | -0.6 | -17.3
Cc1csc(CNc2ncnc3ccc(-c4ccc5c(ccn5C)c4)cc23)c1 | -0.1 | 3.1 | 1.8 | 0.0 | 5.4
CCC(C(=O)NCc1ccccc1Cl)n1nc(C)c2sc3ccccc3c2c1=O (stereo not drawn) | -0.1 | 4.2 | 7.2 | -0.6 | 4.6
CCOc1cc(/C=C2\CCCc3c2nc2ccccc2c3C(=O)O)ccc1OC | 14.9 | 411.2* | 17.9 | 151.1* | -6.1
Fc1ccccc1C1CC(c2ccco2)=Nc2ccccc2S1 (stereo not drawn) | 0.3 | 3.3 | -7.0 | 0.0 | 0.0
COc1ccc(-c2[nH]c(-c3cccc(OC)c3)nc2SCC(=O)Nc2ccc3c(c2)OCO3)cc1 | -3.4 | 0.4 | 0.6 | -1.1 | -12.6
CCO/C=N/c1c(C#N)c(CC#N)nn1-c1ccccc1 | -1.0 | 2.5 | -5.6 | 0.4 | -33.0*
CC(C)C(NC(=O)c1ccccc1NC(=O)c1ccco1)C(=O)NNC(=O)c1ccncc1 (stereo not drawn) | -3.8 | 1.4 | 2.5 | -0.3 | -1.1
Cc1ccc(C(=O)N2CC=C(c3ccccc3)CC2)s1 | 1.5 | 2.8 | 3.1 | -1.1 | 3.7
Cc1nc2ccn(Cc3cccnc3)c(=O)c2cc1C(=O)Nc1ccc(OC(F)(F)F)cc1 | 1.7 | 1.3 | -3.0 | 0.0 | 4.2
Nc1nc(-c2ccc(-c3ccccc3)cc2)cs1 | 6.5 | 0.5 | -5.8 | -1.4 | -46.7*
CC(C)(C)N(Cc1ccccc1)C(=O)COC(=O)c1ccccc1SCC(=O)N1CCCC1 | -1.1 | 0.0 | -5.5 | 0.2 | -37.6*
Cc1ccc(NC(=O)CSc2ccc(C(N)=O)cc2[N+](=O)[O-])cc1C | -3.5 | -2.3 | 1.2 | -0.4 | .
O=C(CCN1C(=O)C2C3C=CC(C3)C2C1=O)Nc1nccs1 (stereo not drawn) | -24.8 | 0.2 | -15.2 | 0.2 | -63.8*
Oc1c(Cl)cc(Cl)cc1Sc1cc(Cl)cc(Cl)c1O | -7.5 | 27.5 | -5.3 | 0.8 | -55.8*
Cc1cc(C)nc(CCNC(=O)c2cc(COc3ccc(F)cc3F)on2)n1 | 0.5 | 1.1 | 2.4 | -0.6 | -34.4*
CN(Cc1nccs1)C(=O)c1cc(COc2cccc3cnccc23)on1 | -4.0 | 15.8 | -0.5 | 0.1 | -31.7*
COCCCN1CN(S(=O)(=O)c2ccc(C)cc2C)c2nc3ccccc3nc21 | 5.8 | 2.5 | 0.7 | -0.2 | 4.3
COc1ccc(CNC(=O)C(=O)NCC(c2cccnc2)N2CCN(c3ccccc3)CC2)cc1 (stereo not drawn) | -9.1 | 4.1 | -1.2 | -0.2 | -5.9
Cc1ccc(CN2COc3c(Cl)cc4c(-c5ccccc5)cc(=O)oc4c3C2)cc1 | 3.9 | 6.1 | -1.4 | 2.7 | -31.9*
O=C(COC(=O)C1(c2ccccc2F)CCCC1)Nc1ncc(C(F)(F)F)cc1Cl | 5.5 | 12.4 | -4.5 | 1.7 | -35.5*
COc1cc(NC(=O)N2CCN(c3cc(-c4noc(C)n4)ccc3C)CC2)cc(OC)c1OC | -1.8 | 1.2 | -4.5 | -0.6 | -10.2
OCCn1nc(-c2ccccc2)cc1-c1ccccc1 | 3.6 | 4.0 | 1.2 | 0.0 | 2.1
O=C(NCCCN1CCCC1=O)c1cccc(NS(=O)(=O)c2ccc(Br)cc2)c1 | 33.4* | 1.3 | 2.4 | 0.1 | -3.1
